According to PubChem BioAssay (NCI):
About 83,000 compounds went through this panel and 20% of them were active in at least one assay; those are over-represented in the sample as a whole.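 Compound tested at a single concentration for 48 hours in 96-well plates; a percent growth value below 10 was scored as active.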 The source made the active and inactive calls.

Columns and labels:
Test in all cases: NCI-60 one-dose screen, 48 h (100 = growth as untreated, 0 = no growth, -100 = all killed)
Settings in all cases: 10 µM unless noted
SR leukemia = tested on: SR leukemia
OVCAR-8 ovarian = tested on: OVCAR-8 ovarian
OVCAR-5 ovarian = tested on: OVCAR-5 ovarian
SK-OV-3 ovarian = tested on: SK-OV-3 ovarian
IGROV1 ovarian = tested on: IGROV1 ovarian
OVCAR-3 ovarian = tested on: OVCAR-3 ovarian
HS 578T breast = tested on: HS 578T breast
NCI/ADR-RES ovarian = tested on: NCI/ADR-RES ovarian
T-47D breast = tested on: T-47D breast
MDA-MB-435 melanoma = tested on: MDA-MB-435 melanoma
SW-620 colon = tested on: SW-620 colon
MCF7 breast = tested on: MCF7 breast
HCT-116 colon = tested on: HCT-116 colon
HCC-2998 colon = tested on: HCC-2998 colon
KM12 colon = tested on: KM12 colon
RPMI-8226 leukemia = tested on: RPMI-8226 leukemia
OVCAR-4 ovarian = tested on: OVCAR-4 ovarian
BT-549 breast = tested on: BT-549 breast

O=[N+]([O-])c1ccc(C(c2ccccc2)c2ccccc2)cc1
growth (SR leukemia): 90.8% (inactive) | growth (OVCAR-8 ovarian): 107% (inactive) | growth (OVCAR-5 ovarian): 96.6% (inactive) | growth (SK-OV-3 ovarian): 102% (inactive) | growth (IGROV1 ovarian): 84.4% (inactive) | growth (OVCAR-3 ovarian): 98.9% (inactive) | growth (HS 578T breast): 109% (inactive) | growth (NCI/ADR-RES ovarian): 88.8% (inactive) | growth (T-47D breast): 109% (inactive) | growth (MDA-MB-435 melanoma): 99.5% (inactive) | growth (SW-620 colon): 87.5% (inactive) | growth (MCF7 breast): 84.9% (inactive) | growth (HCT-116 colon): 70.4% (inactive) | growth (HCC-2998 colon): 92% (inactive) | growth (KM12 colon): 90.9% (inactive)

Cc1cc(N)n(S(=O)(=O)c2oc(-c3ccccc3)nc2C#N)n1
growth (RPMI-8226 leukemia): 75.9% (inactive) | growth (OVCAR-8 ovarian): 89.4% (inactive) | growth (OVCAR-5 ovarian): 109% (inactive) | growth (OVCAR-4 ovarian): 106% (inactive) | growth (SK-OV-3 ovarian): 91.8% (inactive) | growth (IGROV1 ovarian): 97.9% (inactive) | growth (OVCAR-3 ovarian): 89.9% (inactive) | growth (HS 578T breast): 116% (inactive) | growth (NCI/ADR-RES ovarian): 100% (inactive) | growth (T-47D breast): 71% (inactive) | growth (BT-549 breast): 101% (inactive) | growth (MDA-MB-435 melanoma): 91.8% (inactive) | growth (SW-620 colon): 48.9% (inactive) | growth (MCF7 breast): 64% (inactive) | growth (HCT-116 colon): 75% (inactive) | growth (HCC-2998 colon): 114% (inactive) | growth (KM12 colon): 101% (inactive)

O=[N+]([O-])c1ccc(-c2cn(-c3ccccc3)c(-c3ccccc3)n2)cc1
growth (SR leukemia): 43.3% (inactive) | growth (OVCAR-8 ovarian): 70.6% (inactive) | growth (OVCAR-5 ovarian): 95.4% (inactive) | growth (SK-OV-3 ovarian): 79.1% (inactive) | growth (IGROV1 ovarian): 64.2% (inactive) | growth (OVCAR-3 ovarian): 97.4% (inactive) | growth (NCI/ADR-RES ovarian): 85.3% (inactive) | growth (T-47D breast): 65.9% (inactive) | growth (BT-549 breast): 96% (inactive) | growth (MDA-MB-435 melanoma): 100% (inactive) | growth (SW-620 colon): 95% (inactive) | growth (MCF7 breast): 74.4% (inactive) | growth (HCT-116 colon): 87.1% (inactive) | growth (HCC-2998 colon): 104% (inactive) | growth (KM12 colon): 94.4% (inactive)

O=S(=O)(NCCCNc1nccc(-n2ccc3cccnc32)n1)c1cccc(C(F)(F)F)c1
growth (SR leukemia): 103% (inactive) | growth (OVCAR-8 ovarian): 105% (inactive) | growth (OVCAR-5 ovarian): 101% (inactive) | growth (SK-OV-3 ovarian): 112% (inactive) | growth (OVCAR-3 ovarian): 112% (inactive) | growth (HS 578T breast): 100% (inactive) | growth (NCI/ADR-RES ovarian): 101% (inactive) | growth (T-47D breast): 99.6% (inactive) | growth (MDA-MB-435 melanoma): 108% (inactive) | growth (SW-620 colon): 108% (inactive) | growth (MCF7 breast): 103% (inactive) | growth (HCT-116 colon): 105% (inactive) | growth (HCC-2998 colon): 119% (inactive)

COc1cc(-c2nn(-c3cccc(NC(=O)c4ccc(N5CCOCC5)c(C(F)(F)F)c4)c3)cc2-c2ccncc2)ccc1Cl
growth (RPMI-8226 leukemia): 8.3% (active) | growth (OVCAR-8 ovarian): 5.23% (active) | growth (OVCAR-5 ovarian): 34.7% (inactive) | growth (OVCAR-4 ovarian): 52.3% (inactive) | growth (SK-OV-3 ovarian): 1.88% (active) | growth (IGROV1 ovarian): 41.8% (inactive) | growth (OVCAR-3 ovarian): -29.8% (active) | growth (HS 578T breast): -13.6% (active) | growth (NCI/ADR-RES ovarian): -7.13% (active) | growth (T-47D breast): 27.5% (inactive) | growth (BT-549 breast): 14.3% (inactive) | growth (MDA-MB-435 melanoma): -35.1% (active) | growth (SW-620 colon): 25.2% (inactive) | growth (MCF7 breast): 8.85% (active) | growth (HCT-116 colon): 8.35% (active) | growth (HCC-2998 colon): 8.82% (active) | growth (KM12 colon): 5.64% (active)

Cc1cc(C2(c3cc(C)c(O)cc3C)OS(=O)(=O)c3ccccc32)c(C)cc1O
growth (SR leukemia): 95.3% (inactive) | growth (OVCAR-8 ovarian): 103% (inactive) | growth (OVCAR-5 ovarian): 111% (inactive) | growth (SK-OV-3 ovarian): 101% (inactive) | growth (IGROV1 ovarian): 107% (inactive) | growth (OVCAR-3 ovarian): 107% (inactive) | growth (HS 578T breast): 96.3% (inactive) | growth (NCI/ADR-RES ovarian): 110% (inactive) | growth (T-47D breast): 102% (inactive) | growth (MDA-MB-435 melanoma): 116% (inactive) | growth (SW-620 colon): 106% (inactive) | growth (MCF7 breast): 78.5% (inactive) | growth (HCT-116 colon): 103% (inactive) | growth (HCC-2998 colon): 101% (inactive) | growth (KM12 colon): 106% (inactive)

O=C(C1=Cc2cc3ccccc3n2Cc2cnnn21)c1ccccc1
growth (RPMI-8226 leukemia): 53.1% (inactive) | growth (OVCAR-8 ovarian): 51.8% (inactive) | growth (OVCAR-5 ovarian): 89.2% (inactive) | growth (OVCAR-4 ovarian): 82.7% (inactive) | growth (SK-OV-3 ovarian): 67.8% (inactive) | growth (IGROV1 ovarian): 44.6% (inactive) | growth (OVCAR-3 ovarian): 26.9% (inactive) | growth (HS 578T breast): 69% (inactive) | growth (NCI/ADR-RES ovarian): 27% (inactive) | growth (T-47D breast): 28.8% (inactive) | growth (BT-549 breast): 37.5% (inactive) | growth (MDA-MB-435 melanoma): -7.53% (active) | growth (SW-620 colon): 28.5% (inactive) | growth (MCF7 breast): 35.2% (inactive) | growth (HCT-116 colon): 26.7% (inactive) | growth (HCC-2998 colon): 71.7% (inactive) | growth (KM12 colon): 33.8% (inactive)

CC(O)CN1CCCCC1 (centres undefined)
growth (RPMI-8226 leukemia): 113% (inactive) | growth (OVCAR-8 ovarian): 105% (inactive) | growth (OVCAR-5 ovarian): 110% (inactive) | growth (OVCAR-4 ovarian): 109% (inactive) | growth (SK-OV-3 ovarian): 107% (inactive) | growth (IGROV1 ovarian): 106% (inactive) | growth (OVCAR-3 ovarian): 105% (inactive) | growth (HS 578T breast): 113% (inactive) | growth (NCI/ADR-RES ovarian): 106% (inactive) | growth (T-47D breast): 137% (inactive) | growth (BT-549 breast): 101% (inactive) | growth (MDA-MB-435 melanoma): 105% (inactive) | growth (SW-620 colon): 102% (inactive) | growth (MCF7 breast): 103% (inactive) | growth (HCT-116 colon): 110% (inactive) | growth (HCC-2998 colon): 115% (inactive)

O=C(Nc1cccc(-n2cc(-c3ccncc3)c(-c3ccc(Cl)c(O)c3)n2)c1)Nc1cc(C(F)(F)F)cc(C(F)(F)F)c1
growth (RPMI-8226 leukemia): -10.9% (active) | growth (OVCAR-8 ovarian): -12.2% (active) | growth (OVCAR-5 ovarian): -32.9% (active) | growth (OVCAR-4 ovarian): 0.865% (active) | growth (SK-OV-3 ovarian): -24.3% (active) | growth (IGROV1 ovarian): 4.8% (active) | growth (OVCAR-3 ovarian): -67.5% (active) | growth (HS 578T breast): -26% (active) | growth (NCI/ADR-RES ovarian): 4.72% (active) | growth (T-47D breast): 12.1% (inactive) | growth (BT-549 breast): -35.9% (active) | growth (MDA-MB-435 melanoma): -31.1% (active) | growth (SW-620 colon): 3.32% (active) | growth (MCF7 breast): 2.71% (active) | growth (HCT-116 colon): -59.1% (active) | growth (HCC-2998 colon): -56.9% (active) | growth (KM12 colon): -50.3% (active)

Nc1nnc(-c2ccc3ccccc3c2O)o1
growth (RPMI-8226 leukemia): 90.8% (inactive) | growth (OVCAR-8 ovarian): 97.6% (inactive) | growth (OVCAR-5 ovarian): 102% (inactive) | growth (OVCAR-4 ovarian): 81.2% (inactive) | growth (SK-OV-3 ovarian): 105% (inactive) | growth (IGROV1 ovarian): 86% (inactive) | growth (OVCAR-3 ovarian): 99.2% (inactive) | growth (HS 578T breast): 97.9% (inactive) | growth (NCI/ADR-RES ovarian): 84.5% (inactive) | growth (T-47D breast): 87.2% (inactive) | growth (BT-549 breast): 103% (inactive) | growth (MDA-MB-435 melanoma): 110% (inactive) | growth (SW-620 colon): 84.9% (inactive) | growth (MCF7 breast): 94% (inactive) | growth (HCT-116 colon): 88.5% (inactive) | growth (HCC-2998 colon): 89.5% (inactive) | growth (KM12 colon): 99.4% (inactive)
